# Cl transport mod = KCC2 (human) Cl- transport modulation | Q9H2X9 | KCC2 cells, thallium flux FluoZin-2 fluorescence | B-score of Tl+ flux slope (higher = more flux/activation; lower = inhibition) at 10 µM | hit rate 2.2% among 190,000;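 active = thallium flux slope and its plate-corrected score both differing from the plate sample mean at a set confidence after two filtering rounds, in either direction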;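 also: slope of fluorescence scaled to starting intensity during 10 to 20 s after thallium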
# Calpain2 inh = blocks pig calpain II enzyme activity | purified calpain II, fluorogenic peptide substrate, 30 min | hit rate 0.37% among 220,000 | inhibition, % at 16 µM;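 active = inhibition above about 50%, limit read from the data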
# Lmaj promast = Leishmania major promastigote growth inhibition | AID 1063 | inhibition, % at 10 µM | Leishmania major promastigotes, resazurin fluorescence viability | hit rate 9% among 200,000; in the data active = inhibition above about 50%;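 also: promastigotes grown with compound for 44 hours at 28 °C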
# WT yeast gro inh = growth inhibition of WT yeast, mitochondrial fusion screen; inhibition, % at 10 µM; AID 1362; hit rate 2.1% among 190,000; mitochondrial fusion phenotypic screen, WT strain; in the data active = inhibition above about 58%; tested in S. cerevisiae
# ROMK mod = modulators of human ROMK potassium channel | P48048 | Tet-inducible ROMK, thallium flux fluorescence; actives lie on both sides | B-score at 10 µM | hit rate 2% among 130,000 | AID 1918;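 active = signal ratio slope over the read window, or its plate-corrected B-score, at least 3 SD from the plate mean, either direction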;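 also: B-score of the F/F0 ratio slope over 7 to 12 s after thallium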
# * = called active by the depositor; . = no result given. Rows were chosen to be rich in hits. Some 12% of all compounds tested hit in one or more screens of this group.
SMILES,Cl transport mod,Calpain2 inh,Lmaj promast,WT yeast gro inh,ROMK mod
O=C(Nc1ccc(C(O)(C(F)(F)F)C(F)(F)F)cc1)c1ccc(Cl)c([N+](=O)[O-])c1,-0.15,24,53*,74*,-0.82
Cc1nc2ccc(NC(=O)c3cccc(S(=O)(=O)N(C)c4ccccc4)c3)cc2s1,-1.7,4,99*,24,-1.4
O=C1CN=CN=CN1c1ccc(Cl)cc1Cl,0.96,8,-3,16,.
CC1=CCC2C(=O)N(c3ccccc3OC(=O)c3ccccc3F)C(=O)C2C1 (stereo not given),0.61,14,25,2,0.19
CCn1cc(CNC(=O)c2cccc([N+](=O)[O-])c2)cn1,0.087,-2,89*,-6,0.0078
COc1cccc(OC)c1C(=O)OCC(=O)Nc1ccc(OC(F)(F)F)cc1,-0.0061,9,15,6,-0.15
CCOc1ccc(NC(=O)c2sccc2-n2cccc2)cc1,0.3,10,1,9,-0.98
COC(=O)NCC(c1ccco1)N1CCN(c2ccc(OC)cc2)CC1 (stereo not given),1.5,-26,-8,-2,-0.8
CC(C)CCn1c(=O)c2ccccc2n2c(CN3CCCC3)nnc12,-0.012,1,4,2,0.5
COC(=O)CC1(c2ccc(OC)cc2)C(=O)c2ccccc2C1=O,-0.53,5,.,.,.
COC(=O)c1ccn(C(=O)c2ccc(Cl)cc2)n1,-0.13,-3,-1,93*,0.22
COc1cc(Br)cc(C2C3=C(CCCC3=O)N(c3ccc(F)cc3)C3=C2C(=O)CCC3)c1O,-1,-108,58*,47,-1.4
COCCn1c(=S)[nH]c2cc(C(=O)N3CCc4ccccc43)ccc2c1=O,-0.29,33,3,76*,.
O=C(NCC1CCCO1)c1cc(C(=O)c2ccc(Cl)cc2Cl)c[nH]1 (stereo not given),-0.43,28,8,-6,-0.16
O=C(COc1ccccc1)NNc1nc2c(F)cccc2s1,0.9,-14,-3,-11,-0.0087
COc1ccc(/C=C/C(=O)OCC(=O)c2c(N)n(C)c(=O)n(C)c2=O)c(OC)c1,0.58,-8,-9,-28,-0.49
Cc1ccc(S(=O)(=O)/N=C2/C=C(C3C(=O)CC(C)(C)CC3=O)C(=O)c3ccccc32)cc1,.,-10,-1,6,0.36
Cc1cccc(NC(=O)CCN2CCOCC2)c1,.,22,12,1,.
CN(C)Cc1ccccc1Sc1cccc2ccccc12,0.19,7,97*,24,-0.95
Cc1ccc(-c2n[nH]c(=S)n2/N=C/c2cccs2)cc1,18*,29,-3,1,.
COc1ccc(OC)c(-c2cc(C(=O)N3CCN(c4ncccn4)CC3)c3ccccc3n2)c1,-0.14,-12,-9,31,.
CCCCCCc1cc2cc(C(=O)Nc3ccc(OC)cc3)c(=O)oc2cc1O,0.0057,-1,19,-11,.
CCOC(=O)C1=C(C)NC(=S)NC1c1ccc(-c2ccc(Cl)cc2)o1 (stereo not given),1.1,-20,63*,66*,.
COc1ccc(Cn2c(O)c(C=Nc3ccc(C)cc3)c3ccccc3c2=O)cc1,0.29,12,92*,-3,.
Cc1cc(C)nc(-n2ncc3c2CC(C)CC3=O)n1 (stereo not given),0.37,-5,.,.,.
SMILES,Cl transport mod,Calpain2 inh,Lmaj promast,WT yeast gro inh,ROMK mod
CCOC(=O)C1(CCc2ccccc2)CCN(Cc2ccn[nH]2)CC1,-1,-5,12,-3,0.35
CC(C)(C)NC(=O)NCC1CCCC1NC(=O)NC(C)(C)C (stereo not given),-1.5,-9,.,.,.
CCOCCCNC(=O)CCCn1nc(C)n2c(cc3sccc32)c1=O,0.00074,-15,-1,1,.
Cc1ccc(OCC(=O)N2CCN(c3nnc(-c4ccc(C)cc4)c4ccccc34)CC2)cc1,-1.6,7,30,79*,-0.91
Cc1ccc(C2CCN(C(=O)Nc3ccccc3)C2)cc1 (stereo not given),-1.5,.,-1,12,.
Cc1cc(/C=C2/SC(=S)N(c3cccc(C(F)(F)F)c3)C2=O)c(C)n1-c1cccnc1,.,.,80*,.,.
c1ccc2c(NCCCN3CCOCC3)c3ccccc3nc2c1,0.048,-36,100*,5,-1.1
Clc1ccccc1CN1CCN(CCCc2ccccc2)CC1,0.037,34,93*,16,-1.3
CCc1ccc(OCC(=O)NCCN(C)C)c(Br)c1,.,9,96*,8,0.029
O=S1(=O)C=C(Sc2nc3cc(Cl)ccc3o2)c2ccccc21,-0.22,-20,80*,-1,.
